The sample as a whole holds a higher share of hits than the screen did.
Algae TAG accum: algal TAG accumulation induction. 0.84% of 44,000 active. AID 1159537. calls only at 10 µM (by protocol). Chlamydomonas reinhardtii TAG, Nile Red fluorescence, 72 h; call rule not given here;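 also: hits raise Nile Red signal meaning more stored TAG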
Calls only; – = inactive; + = active, no number.

SMILES | Algae TAG accum
CC(=O)Nc1ccc(NC(=O)COc2ccc(C)c(C)c2)cc1 | –
O=C(Nc1ccc(O)c(-c2nc3ccccc3o2)c1)c1cc(Br)ccc1Cl | –
COc1ccccc1N1CCN(C2CC(=O)N(c3ccc(Br)cc3)C2=O)CC1 (stereo not given) | –
Cc1ccc(OCCCCn2ccnc2)c(Br)c1 | –
O=C(C1CCN(CCCc2ccccc2)CC1)N1CCCCC1 | –
O=C(c1ccccc1)N1CCNCC1 | –
C1=CC2CC1CC2CN1CCN(Cc2ccco2)CC1 (stereo not given) | +
C=CCc1cc(OC)ccc1OCCn1ccnc1 | –
O=C(CCC(=O)N1CCN(c2ccc([N+](=O)[O-])cc2)CC1)c1ccc(Cl)cc1 | –
COc1ccccc1NC(=O)Nc1nnc(-c2ccc(C)c(C)c2)s1 | –
COc1cc(C(=O)Nc2ccc(S(=O)(=O)Nc3ncccn3)cc2)cc(OC)c1OC | +
NC(=O)C1CCN(CC2CC=CCC2)CC1 (stereo not given) | –
Cc1cc(C)nc(SCC(=O)Nc2ccc(Cl)cc2)n1 | –
CCCCC(=O)Nc1ccc(NC(=O)C(C)C)cc1 | –
O=C(O)CC(=O)NC12CC3CC(CC(C3)C1)C2 | –
Cc1sc(NC(=O)c2cccs2)c(C(=O)O)c1C | +
COc1cc(C(=O)Nc2cccc(NC(=O)c3ccccc3)c2)cc(OC)c1OC | –
COc1cc(CN2CCN(Cc3cccc([N+](=O)[O-])c3)CC2)cc(OC)c1OC | –
C1=CCC(CN2CCN(Cc3ccco3)CC2)CC1 (stereo not given) | –
Cc1cc(Br)ccc1OCCN1CCOCC1 | –
COc1ccc(CN(C)C2CCCCC2)cc1 | +
CN(CC(O)COc1ccc(F)cc1)C1CCCCC1 (stereo not given) | +
COc1ccc(Nc2nc(N)nc(CN(C)C3CCCCC3)n2)cc1 | –
CC(C)(C)c1ccc(OCC(O)CN2CCN(CCO)CC2)cc1 (stereo not given) | +
COc1cc(C=O)ccc1OCCCCOc1ccccc1Cl | –
SMILES | Algae TAG accum
COc1ccccc1CC(=O)NC1CC(C)(C)NC(C)(C)C1 | –
c1ccc(COc2ccc(OCCCCN3CCOCC3)cc2)cc1 | –
CC(C)(C)S(=O)(=O)c1cccc(S(=O)(=O)C(C)(C)C)c1 | –
CCOc1ccc(OCCOCCN2CCN(C)CC2)cc1 | –
Cc1ccc(CN2CCC(C(=O)N3CCN(c4ccccc4F)CC3)CC2)o1 | +
O=[N+]([O-])c1ccc(CN2CCN(C3CCN(Cc4ccccc4)CC3)CC2)cc1 | –
Cc1ccc(C(=O)NCC(O)c2ccccc2)cc1 (stereo not given) | –
CC(CNC(=O)c1cccs1)CN(C)C (stereo not given) | –
O=[N+]([O-])c1ccc(CN2CCN(C3CCCCC3)CC2)cc1 | –
COc1ccc(CNC2CCCC2)cc1C | –
COc1ccc(N2CCN(Cc3cccnc3)CC2)cc1 | –
N#C/C(=C\c1cn[nH]c1-c1ccccc1)c1nn(-c2ccccc2)c(N)c1C#N | –
Cc1cc(OCCCCN2CCN(C)CC2)cc(C(C)C)c1 | +
COc1cccc(N2CCN(C3CCCC(C)C3)CC2)c1 (stereo not given) | +
Cc1ccc(C(=O)CSc2nnnn2-c2ccccc2)c(C)c1 | –
O=C(Nc1ncc(Cc2ccc(F)cc2)s1)C1CCCO1 (stereo not given) | –
O=C(Nc1ccccc1Br)C1CCN(C(=O)c2ccc(F)cc2)CC1 | –
O=C(NC1CCN(Cc2ccccc2)CC1)c1ccc(Cl)cc1Cl | +
Cc1sc(NC(=O)c2ccc(F)c(F)c2)nc1-c1ccccc1 | –
O=[N+]([O-])c1cccc(CN2CCN(C3CCCC3)CC2)c1 | –
CCS(=O)(=O)Nc1ccc(NS(=O)(=O)CC)cc1 | –
CCOc1ccc(CN2CCC(C(=O)N(CCO)Cc3ccccc3)CC2)cc1 | –
COc1ccccc1CNC(=O)c1ccccc1C | –
O=C(O)CSc1nnc(COc2cccc3cccnc23)n1-c1ccccc1 | –
OC1(Cc2ccccc2)CCCCC1 | –
SMILES | Algae TAG accum
C/C(=C\c1ccccc1)CN(C)C1CCN(C)CC1 | –
O=C(Nc1ccc(Cl)cc1)c1ccccc1Br | –
C=CCc1cc(C)ccc1OCCCCN1CCOCC1 | –
CCn1c(C=Cc2ccccc2Cl)nc2ccccc2c1=O | –
CCOc1ccccc1C(=O)NC1CCC(NC(=O)c2ccccc2OCC)CC1 (stereo not given) | –
Cc1c(C(=O)Nc2ccc(F)c(F)c2)cccc1[N+](=O)[O-] | +
Cc1cc(C)c(C#N)c(SCC(=O)c2ccc(O)c(O)c2)n1 | –
Cc1cc(C=O)c(C)n1-c1ccc(O)cc1 | –
O=[N+]([O-])c1ccc(COc2ccc(-c3[nH]ncc3-c3nc4ccccc4s3)c(O)c2)cc1 | –
CCOC(=O)Nc1cccnc1[N+](=O)[O-] | –
COc1cc([N+](=O)[O-])ccc1NC(=O)CSc1ccc(Cl)cc1 | –
COc1cc(C)nc(NCc2ccccc2)n1 | +
COc1ccc(S(=O)(=O)Nc2ccc(I)cc2C)cc1 | –
C/C=C(\C)CN(C)CCN(C)C | –
C=CCn1c(SCC(=O)O)nnc1-c1ccccc1 | –
Cc1ccc(Cn2cnc3sc4c(c3c2=O)CCC4)c(C)c1 | –
CC(=O)NCCOc1ccc2c(c1)CCCC2 | –
CCN1CCC(N2CCN(c3ccccc3)CC2)CC1 | –
Cc1ccc(S(=O)(=O)c2ccc(-c3ccc([N+](=O)[O-])cc3)cc2)cc1 | +
c1ccc(CN2CCN(C3CCCC3)CC2)nc1 | –
O=C(c1ccc(F)cc1)N1CCCCCC1 | –
COc1cccc(C(=O)Nc2ccc3oc(-c4ccc(F)cc4)nc3c2)c1 | –
C#CCN1C(=O)C(=O)c2cc(Br)ccc21 | –
CC(C)CNC(=O)c1ccc(Br)o1 | –
Cc1ccc(S(=O)(=O)n2cccn2)cc1 | +
SMILES | Algae TAG accum
COc1cccc(N(CC(=O)Nc2ccccc2Br)S(=O)(=O)c2ccccc2)c1 | –
Cc1ccc(OCCCN2CCCC2)c([N+](=O)[O-])c1 | –
O=[N+]([O-])c1ccccc1CN1CCN(CC2CC3C=CC2C3)CC1 (stereo not given) | +
COc1cccc(N2CCN(CC3CC4C=CC3C4)CC2)c1 (stereo not given) | +
O=C(O)C1Cc2c([nH]c3ccccc23)C(c2cccc(Br)c2)N1 (stereo not given) | –
COc1ccc(-c2nc3ccccc3c(C(=O)N3CCOCC3)c2C)cc1 | –
CCN1CCN(C/C=C/c2ccccc2)CC1 | –
N#CC(=C(O)c1ccc(Cl)cc1Cl)c1nc2ccccc2[nH]1 | –
CC(=O)Nc1ccc(C(=O)Nc2nc3ccc(S(C)(=O)=O)cc3s2)cc1 | –
O=C(Nc1ccc(Br)cc1F)c1c(F)c(F)c(F)c(F)c1F | –
Clc1ccccc1-c1nnc(-c2ccccc2Cl)o1 | –
O=C1c2ccccc2C(=O)N1CN1CCN(Cc2ccc3c(c2)OCO3)CC1 | –
COC(C)(C)c1cc(-c2ccc([N+](=O)[O-])cc2)nc(N)n1 | –
CCOc1ccccc1C(=O)NC1CC1 | +
COc1ccc(C(=O)N(C)c2ccccc2)cc1[N+](=O)[O-] | –
COc1ccc(CN2CCN(c3ccccc3Cl)CC2)c(OC)c1OC | –
CC(C)(C)c1ccc(OCCCCN2CCOCC2)cc1 | +
COc1ccccc1N1CCN(C2CCC(C)CC2)CC1 (stereo not given) | –
CC(C)c1ccc(CN2CCC(O)CC2)cc1 | –
COc1ccc(CN(C)C2CCCCC2)cc1C | +
C=CCn1c(SCC(=O)O)nnc1-c1ccc([N+](=O)[O-])cc1 | +
O=C(Cc1ccc(Cl)cc1)Nc1ccc2c(c1)C(=O)N(CC1CCCO1)C2=O (stereo not given) | –
Cn1c(C(O)c2nc3ccccc3n2Cc2ccccc2)nc2ccccc21 (stereo not given) | –
COc1cc2c(cc1OC)C(c1cccc(Cl)c1Cl)NC(=O)C2 (stereo not given) | –
CC(C(=O)NCc1cccnc1)N(c1ccccc1)S(C)(=O)=O (stereo not given) | –
SMILES | Algae TAG accum
Cc1ccc(C)c(NS(=O)(=O)c2ccc(NS(=O)(=O)c3ccccc3)cc2)c1 | –
O=[N+]([O-])c1ccc(CN2CCN(c3ncccn3)CC2)cc1 | –
CC(NCC(O)COc1ccc(Br)cc1)c1ccccc1 (stereo not given) | –
CCOc1cc(C=O)ccc1OCCOc1ccc([N+](=O)[O-])cc1 | –
Cc1ccc(OCCCN2CCCC2)c(Br)c1 | –
COc1ccc(CN2CCN(Cc3cccc(OC)c3OC)CC2)cc1 | –
COCCCN1C(=O)C(=O)C(=C(O)c2ccc(OC)cc2C)C1c1cccc([N+](=O)[O-])c1 (stereo not given) | –

High-throughput results: PubChem, DiRusso Lab, Biochemistry Department, University of Nebraska
